Where a chain is given by its changes, count along the chain named. In all, about 5,800 sequences were measured (“enrichment r”: median about 0.68, highest 2% from about 11 on). Only a selection was taken, and the highest values are over-represented in it overall.
T1: UNK ZnF1-6 (called full-length) (human, UniProt Q9C0B0 30-357)
T1 sequence: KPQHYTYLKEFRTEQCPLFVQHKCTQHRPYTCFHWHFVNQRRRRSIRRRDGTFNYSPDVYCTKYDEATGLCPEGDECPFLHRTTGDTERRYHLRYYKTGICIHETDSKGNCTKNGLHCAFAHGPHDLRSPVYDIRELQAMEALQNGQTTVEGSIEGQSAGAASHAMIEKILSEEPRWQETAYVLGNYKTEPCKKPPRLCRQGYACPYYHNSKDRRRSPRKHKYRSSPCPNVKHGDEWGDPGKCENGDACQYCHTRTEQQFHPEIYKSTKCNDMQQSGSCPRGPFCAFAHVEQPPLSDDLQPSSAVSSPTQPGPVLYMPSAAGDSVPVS

B1: chr19:58083837:58084684:-|three_prime_utr|ENSG00000121413|control|control|control (ssRNA)
RNA: GGGAGUUCUACAGUCCGACGAUCGCUCGCAUCCGAGGGGAGCCGCCGGAUGUGGAAGAAGACUCGGCUUUCCUGCAGCCAUUUAGUGCCGCCCCAUGCUAGGUUAUUUGACAUUGUGCAGUGUAGAGUUGCCUUAAAGUGCGUCAACAGAGGAUUGAGCAUCA
B2: chr1:211748167:211748268:-|3pUTR|ENSG00000123684|msi1|FALSE|unique (ssRNA)
RNA: GGGAGUUCUACAGUCCGACGAUCGUACUGCAUCAGUGAGAUGAGUAGGGUUUUUGUUUGGGAUUGUAAGACUAUUAAGAUCCUAGUAAGUCAGUGGUAGUUUACUGUGAUGUGAGCAUUGUAGAUUCCCCCGUUGUCACUAAUCAACAGAGGAUUGAGCAUCA
B3: chr17:63354981:63355093:+|CDS|ENSG00000170921|unk|total|mutant (ssRNA)
RNA: GGGAGUUCUACAGUCCGACGAUCCAGUCAAGGGUCCUAUCUAUAUCUGAAACUUACAUUUGACCUCACCGAGAAAGGCUAUCCCGUGUUAAAGAGCUCCCGCUACAAAGCCGUUCCUGUUUCGCUCUCAGAGGUUUAUUUACUCAACAGAGGAUUGAGCAUCA
B4: chr11:72288215:72288316:-|3pUTR|ENSG00000162129|unk|FALSE|unique (ssRNA)
RNA: GGGAGUUCUACAGUCCGACGAUCACCCAGCUAAUUUUUUUUGUAUUUUUAGUAAAGACGGGGUUUCACCAUGUUUGCCAGGCUAGUCUCAAACUCCUGGUCUCAAGUGAUCCACCCACCUUGGCCUCCCAGAGUGCUGAGAUUCAACAGAGGAUUGAGCAUCA
B5: chr11:107429260:107429366:-|CDS|ENSG00000152404|unk|total|mutant (ssRNA)
RNA: GGGAGUUCUACAGUCCGACGAUCGAGGAAACCCACAUAUUCAGAUAAAGCACAAAAUUGUCAAGAAAGCCGAGAAUCAGACUCCGUAAAAUAUGGUAACAGUUCAAGGGACCGAUAUGCUACAACAGAUACUGCAAAAAACCGCAACAGAGGAUUGAGCAUCA
B6: chr19:9526975:9527076:-|3pUTR|ENSG00000130818|unk|FALSE|unique (ssRNA)
RNA: GGGAGUUCUACAGUCCGACGAUCCCUCUCAGACCUUCCAUCAUUACUAUAUUUCACUUUUAUGCCUAUAAACACACACAAAUUAGCAUAUGUAAUCUAAUACAUUGUAGCUAUUUUUCAGAAGUUAUCAGAUCAAUUAAGUAUCAACAGAGGAUUGAGCAUCA
B7: ENSG00000136451:be:win_3351|3pUTR|ENSG00000136451|bound_else_gene|NA|bound_elsewhere_windowed (ssRNA)
RNA: GGGAGUUCUACAGUCCGACGAUCGAAGGCAACACAUUCCUACACUUUUAAUGUAUAUGUUUGUUAUAAUGUCCAUGUAAACAUGCCCUAUGUUUGUGCCUUUUAAUUAGUUUGUCUCAAUAAACAAAAUGUAGAGAAAAAUAUCAACAGAGGAUUGAGCAUCA
B8: chr11:69653362:69653473:+|3pUTR|ENSG00000110092|msi1_unk|FALSE|overlapping (ssRNA)
RNA: GGGAGUUCUACAGUCCGACGAUCACUGCCAUGUACUAGUUUUAGUUUUCUCUUAGAACAUUGUAUUACAGAUGCCUUUUUUGUAGUUUUUUUUUUUUUUAUGUGAUCAAUUUUGACUUAAUGUGAUUACUGCUCUAUUCCAAACAACAGAGGAUUGAGCAUCA
B9: chr10:92030471:92030572:+|3pUTR|ENSG00000095564|unk|FALSE|unique (ssRNA)
RNA: GGGAGUUCUACAGUCCGACGAUCUAUUUUUUUAUUAACUAUUUAUUUGCUAGUUCCAUAAACCAGCUCUUUAACAUAGCUUAUAGUAAUUGAUAUUUUCUUAGAAUAAGUACAGAGCAAUAUAUCAUUAAAGGGCUAUGAAGGCAACAGAGGAUUGAGCAUCA
B10: chr7:115017934:115018035:+|3pUTR|ENSG00000135272|unk|FALSE|unique (ssRNA)
RNA: GGGAGUUCUACAGUCCGACGAUCUGAGAUGAAACGUAGUUUCUAGUUAUAUCAUUACUUAAAGGGCUUAAAAAGAAAAAACUUAGCAAACUUUUGAAUCUUUCUUUUAUUGCUAUUUACACAUACAUACACACAUACAAAACCCAACAGAGGAUUGAGCAUCA
B11: chr10:92030471:92030572:+|3pUTR|ENSG00000095564|unk|total|mutant (ssRNA)
RNA: B9 RNA with U50C, A51C, U76C, A77C, U83C, A84C, U101C, A102C
B12: chr17:44253117:44253371:-|CDS|ENSG00000004939|control|control|control (ssRNA)
RNA: GGGAGUUCUACAGUCCGACGAUCCAAACCUGAGCGCAAGAUGGUCAAGGGCUCCGGCUUCCACCUGGACCUGCUGCUGGUAGUAGGCAUGGGUGGGGUGGCCGCCCUCUUUGGGAUGCCCUGGCUCAGUGCCACCACCGUGCGCAACAGAGGAUUGAGCAUCA
B13: chr6:105096826:105097152:-|3pUTR|ENSG00000112276|msi1|FALSE|unique (ssRNA)
RNA: GGGAGUUCUACAGUCCGACGAUCACUUGCAACCUAGUUUUAAAAUACAUGAGGAUUUUAUGAAAGCUUUAUACAGACAUUUAUAGGAAACUCAUUCUUUGAUUUUAGGUGCCAUUUAAAUUGAUAACACUUACUUUAUAAAAACAACAGAGGAUUGAGCAUCA
B14: chr10:91630394:91630495:-|CDS|ENSG00000119938|unk|total|mutant (ssRNA)
RNA: GGGAGUUCUACAGUCCGACGAUCCUUGGACCUUAAUGAUAUCUCCUCUGCCUUAAAACACCACGAGGAGAAAAACUUGAUUUCCGAUUUCCCUCAGCCUUCAACCGAUUACUUAAGUUUCCGGAGCCACUUUCAGAAGAACUUCAACAGAGGAUUGAGCAUCA

Target: T1, UNK ZnF1-6 (called full-length)
Test: nsRBNS (natural sequence RNA bind-n-seq); RBNS binding buffer (assumed for nsRBNS): 25 mM Tris pH 7.5, 150 mM KCl, 3 mM MgCl2, 0.01% Triton X-100, 500 ug/ml BSA, 20 U/ml SUPERase-In, 4 C; UNK is unkempt and MSI1 is Musashi-1; names of the RNAs are library labels; protein concentration not given here; high values mean tight binding

**Q.** B1 was tested. Which binding signal did it give?
**A.** The binding signal was 0.832 enrichment R.

**Q.** For B2, which binding signal is on record?
**A.** The binding signal was 0.481 enrichment R.

**Q.** With B3 as the binder, how does the binding signal read?
**A.** Its binding signal is 0.664 enrichment R.

**Q.** How did the binding signal turn out when B4 was run?
**A.** The binding signal was 3.92 enrichment R.

**Q.** Which binding signal does the source give for B5 here?
**A.** The binding signal was 0.603 enrichment R.

**Q.** How did the binding signal turn out when B6 was run?
**A.** The binding signal was 4.62 enrichment R.

**Q.** For B7, which binding signal is on record?
**A.** Its binding signal is 2.53 enrichment R.

**Q.** With B8 as the binder, how does the binding signal read?
**A.** Its binding signal is 80.9 enrichment R.

**Q.** How did the binding signal turn out when B9 was run?
**A.** Its binding signal is 34.3 enrichment R.

**Q.** With B10 as the binder, how does the binding signal read?
**A.** The binding signal was 5.81 enrichment R.

**Q.** Which binding signal does the source give for B11 here?
**A.** The binding signal was 5.92 enrichment R.

**Q.** With B12 as the binder, how does the binding signal read?
**A.** Its binding signal is 0.5 enrichment R.

**Q.** B13 was tested. Which binding signal did it give?
**A.** Its binding signal is 1.57 enrichment R.

**Q.** For B14, which binding signal is on record?
**A.** Its binding signal is 0.273 enrichment R.
